aSyn UTR act – Activators working through SNCA 5'UTR binding (MLPCN); alpha-synuclein 5'UTR reporter, activators screen; activity score, % (tested at 7.5 µM), hits read low; 7.1% of 300,000 active; AID 1814; in the data active = activity score below about -60%
Hits are given with their value; 0 = inactive. A selection follows.

SMILES | aSyn UTR act
Cc1ccccc1S(=O)(=O)Oc1ccc2ccc(O)cc2c1 | -131
O=C(N/N=C/c1ccc([N+](=O)[O-])o1)c1cc2ccccc2o1 | 0
O=C(Nc1cccc(Cl)c1)ON=C1c2ccccc2-c2ccccc21 | -65.7
CCCCc1c(C)[nH]c2nc3ccccc3n2c1=O | -97.4
Cc1noc(NC(=O)c2ccc(Cl)cc2)c1Cl | -69.8
Cc1ccc2c(c1)c(C)c(C)n2CC(O)Cn1nnc2ccccc21 (stereo not given) | -70.1
COc1ccc(OCc2cc(C(=O)NCC3CCCCO3)no2)c(Cl)c1 (stereo not given) | -152
Cc1ccccc1C(=O)Nc1ccc(Cl)cn1 | -114
O=C(N/N=C(\c1ccccc1)c1ccccn1)c1cccc([N+](=O)[O-])c1 | 0
O=C(Nc1csc([N+](=O)[O-])c1)Nc1ccccc1Cl | -88.6
CCOC(=O)c1[nH]c2c(c1C)C(=O)CC(c1ccc(F)cc1)C2 (stereo not given) | 0
O=C(Nc1ccn(Cc2ccccc2)n1)c1ccc(F)cc1 | -120.1
Cc1cc(C)c(NC(=O)CCN2CCN(Cc3ccccc3)CC2)c(C)c1 | 0
CC(C)n1c(/C=C/c2ccccc2)nc2ccccc21 | -117.8
Cc1ccc2[nH]c(=O)c(C3C(C#N)=C(N)Oc4c3ccc3cccnc43)cc2c1 (stereo not given) | 0
COC(=O)/C=C1\C(=O)N(c2nc3ccccc3s2)C(=S)N1c1ccc(F)cc1 | -174.7
COc1ccc(-c2cc(C(=O)NCc3cccs3)no2)cc1 | -170
COc1cc(/C=C2\SC(=S)N(CCC(=O)NC3CCCC3)C2=O)cc(OC)c1OC | -70.6
O=C(Nc1ccc(CN2CCOCC2)cc1)c1ccco1 | -68.8
CC(C)C(OC(=O)c1ccccc1)c1nccc2ccccc12 (stereo not given) | -115.9
Cc1cc(C)cc(N(CC(=O)Nc2ccc(-c3nc4ccc(C)cc4s3)cc2)S(C)(=O)=O)c1 | -99.7
COc1ccc(Cc2nc3ccc(C(=O)NC(C)C)cc3o2)cc1 | -107.4
Cc1nc(-c2ccccc2)nn1-c1ccc([N+](=O)[O-])cc1 | -87
COCCCNC(=O)C1CCN(C(=O)c2oc3cc4sc(N(C)C)nc4cc3c2C)CC1 | -93.0
CC1(C)Oc2ccc(NC(=O)c3ccco3)cc2O1 | -168
SMILES | aSyn UTR act
COc1ccc(/C(N)=N/OC(=O)COc2ccccc2Cl)cc1 | -141
CCOc1ccc(N(CC(=O)NCc2ccc(OC)cc2)S(C)(=O)=O)cc1 | -80.7
Cc1ccc(NC(=O)CNCc2cccs2)c(Br)c1 | -119
CCC(=O)Nc1c(C(=O)Nc2ccc3c(c2)OCCO3)oc2ccccc12 | -142.9
O=C1S/C(=C\C=C\c2ccco2)C(=O)N1c1ccccc1 | -216.6
O=C(Nc1ccccc1F)NC1CCCCCCC1 | -114.7
CC1CC/C(=C\c2ccc3c(c2)OCO3)C(=O)/C1=C/c1ccc2c(c1)OCO2 (stereo not given) | -80
O=C(Cc1cccs1)NCc1cccc(Cl)c1 | -88
Cn1c(=O)n(C)c2cc(NC(=O)c3cc4ccccc4o3)ccc21 | -146
Cc1cc(=O)[nH]c(N/N=C/c2ccccn2)n1 | 0
O=C(Nc1ccc2c(c1)OCCO2)C1CCN(C(=O)c2ccc(F)cc2)CC1 | -85
Cc1cc(=O)oc2cc(NC(=O)c3cc4ccccc4o3)ccc12 | -94
O=C(CSCCO)Nc1ccc(C23CC4CC(CC(C4)C2)C3)cc1 | -66.2
COc1ccccc1C(=O)NNC(=O)c1cccc(C)c1 | -139
Cc1cc(-c2n[nH]c(=S)o2)c(C)n1-c1ccccc1 | -144
Oc1cccc(/C=N/Nc2ccc(Cl)nn2)c1 | -170.9
Cc1ccc(N(O)C(=O)NCCCCNC(=O)N(O)c2ccc(C)cc2)cc1 | -97.2
CC(C)c1ccc(/C=C2\SC(=O)N(CC(=O)NC3C=CS(=O)(=O)C3)C2=O)cc1 (stereo not given) | -69
Fc1ccc(Nc2nc(-c3ccncc3)cs2)cc1 | -114.0
O=C(N=c1nc2ccccn2s1)c1ccccc1 | -180
Cc1nc(Nc2cnc(/C=C/c3cc(C(=O)Nc4cccc(C(F)(F)F)c4)ccc3C)cn2)cc(N2CCNCC2)n1 | 0
CC(Oc1cccc(Cl)c1)C(=O)Nc1ccc([N+](=O)[O-])cn1 (stereo not given) | 0
N#C/C(=C/c1ccccc1[N+](=O)[O-])c1nc(C2CC2)cs1 | -301
Cc1ccccc1N/N=C1\CCCNC1=O | -100
Cc1cccn2cc(-c3ccccc3)nc12 | -152
SMILES | aSyn UTR act
CCCN(CCC)CCNC(=O)CCC(=O)Nc1ccc2nc(N3CCOCC3)cc(C)c2c1 | -90.2
CCOC(=O)c1ccc(NC(=O)c2nn(CC)cc2Br)cc1 | -93.9
c1cc2c(cc1Nc1nc(-c3ccc4c(c3)OCO4)cs1)OCCO2 | -89
OCCCNc1cc(-c2ccnc(Nc3cccc(Cl)c3)n2)ccn1 | 0
C/C(=C\C(=O)Nc1nccs1)c1ccccc1 | -197.1
COc1ccc(C(=O)CNc2cccc(F)c2)cc1 | -101.2
O=C(NCCCc1ccccc1)c1ccc(Br)o1 | -62
N#Cc1c(-c2ccc(Cl)cc2)ccn2nc(C3CCCCC3)nc12 | -164.1
Cc1nn(-c2ccc(Cl)cc2)c(=O)c2ccccc12 | -85
OC1(c2ccc(Cl)cc2)CCN(Cc2cn[nH]c2-c2ccccc2)CC1 | 0
Cc1cc(OCc2cc(C(=O)N(C)CC3CCOCC3)no2)cc(C)c1Cl | -71.6
COc1ccc(-c2nnc(NC(=O)C(C)C)s2)c(OC)c1 | -101
Brc1ccc2oc3c(N4CCOCC4)ncnc3c2c1 | -158
COc1ccc(C(CC(=O)Nc2nccs2)n2cccc2)cc1 (stereo not given) | -168.5
CC(C)(CO)NC(=O)c1ccc2c(c1)C(=O)c1ccccc1-2 | -96
Clc1ccc(-c2cn3c(n2)-c2ccccc2C3)cc1Cl | -67
CS(=O)(=O)N1N=C(c2ccc(Br)cc2)CC1c1cccs1 (stereo not given) | -117
O=C(NCc1cccs1)c1nc(-c2cccs2)no1 | -100
O=C1S/C(=C\C=C\c2ccco2)C(=O)N1c1ccc(O)cc1 | -244.9
COc1ccccc1C1C=C(c2ccc(C)cc2)Nc2nnnn21 (stereo not given) | -127.7
CC(C)Oc1ccc(C(=O)Nc2cccc3cccnc23)cc1 | -136.3
C/C(=N/NC(=O)c1ccc(C)s1)c1cccc(NC(=O)COc2ccc(Cl)cc2Cl)c1 | -126
CCC(C)(C)C1CCC(=NNC(=O)c2ccoc2C)CC1 (stereo not given) | -112
CC(=O)Oc1ccc(-c2cc3ccccc3oc2=O)cc1 | -135
O=C(O)c1ccc(NNC(=S)Nc2cc(C(F)(F)F)ccc2Cl)cc1 | -141.5
SMILES | aSyn UTR act
COC(=O)c1sc(NC(=O)/C=C/c2ccccc2Cl)nc1C | -87
C/C(CC(C)C)=N\NC(=O)Nc1ccccc1 | -69
Cc1cc(C(=O)N/N=C/c2ccc([N+](=O)[O-])s2)n[nH]1 | 0
Clc1ccc(OCc2cn3cccnc3n2)c2ncccc12 | -64.2
CCCc1ccc(-c2cc(C(=O)Nc3ccc([N+](=O)[O-])cn3)c3ccccc3n2)cc1 | -90.3
O=C(CCN1C(=O)/C(=C/c2ccccc2F)SC1=S)NC1C=CS(=O)(=O)C1 (stereo not given) | -62
Cc1cccc(OCCn2c(=O)n(C)c3ccccc32)c1 | -161.5
O=C(NCc1cc2ccccc2[nH]1)c1ccccc1F | -80.9
O=C(O)c1nc2ccccc2nc1C(=O)O | -166.1
COc1ccc(N=Nc2nc3ccc(Br)cc3n2C)cc1 | -113
CCOC(=O)c1sc(=NC(=O)c2ccc(C)c(C)c2)n(C)c1C | -282.8
COc1ccc(-c2coc3cc(OC)cc(O)c3c2=O)cc1 | -129.8
O=C(Nc1nnc(SCc2ccc(F)cc2)s1)c1ccc2ncsc2c1 | -100
O=C(/C=C/c1ccco1)c1ccccc1O | -65
Cc1ccc(N/N=C2\CCS(=O)(=O)c3sccc32)cc1 | -89
COc1ccc(OCc2cc(C(=O)NCC3CCOCC3)no2)c(Cl)c1 | -140
Cc1cccc2c1-c1sc(C(=O)Nc3cccc([N+](=O)[O-])c3C)cc1CO2 | -73

Compound activity as filed in PubChem.
